Source: PubChem BioAssay
Activity calls are given as the source filed them. Unless noted, no rule for the calls is given here.

What was measured:
[1] = system: Wnt5a (protein binding on small-molecule microarray); experiment: small molecules binding Wnt5a protein – biophysical, small-molecule microarray, 635/667 nm fluorescence, primary screen (AID 1142); settings: 635 nm fluorescence, higher = more signal;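 also: fluorescence read at 667 nm with signal to noise per printed feature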
[2] = ATP-based viability of Huh7 replicon cells – cell-based, CellTiter-Glo luminescence, basal, 48 h, cytotoxicity control for HCV replication inhibitor project, primary screen (AID 1143); settings: higher = more signal, called active from +8 up or from −8 down;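 also: Huh7 hepatoma cells carrying a hepatitis C replication reporter with no stimulus; test concentration not given here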
[3] = Pseudomonas biofilm growth suppression – PAO1 strain, BacTiter-Glo luminescence, LB-PBS, primary screen (AID 1144); settings: P. aeruginosa PAO1 biofilm, 12 h, higher = more signal
[4] = basal CRE-LacZ reporter activity in PC12 – cell-based, unstimulated, primary screen (AID 1145); settings: no forskolin, luminescence, 4.5 h, higher = more signal, called active from +8 up or from −8 down
[5] = forskolin-driven CRE-LacZ activity in PC12 – cell-based, CRE-LacZ reporter, forskolin-stimulated, primary screen (AID 1146); settings: luminescence, 4.5 h, higher = more signal, called active from +8 up or from −8 down;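 also: PC12 cells with 6xCRE LacZ reporter stimulated by forskolin 10 µM; beta-galactosidase reporter signal reflecting CREB driven transcription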
[6] = biological target: Streptavidin (Streptomyces avidinii) (UniProt P22629); experiment: compounds binding control protein streptavidin – biophysical, small-molecule microarray, 635/667 nm fluorescence, artefact control for SMM compound annotation, primary screen (AID 1147); settings: higher = more signal;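 also: signal reflects streptavidin binding to arrayed compounds as a control protein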
[7] = probe aInhba binding on compound microarray – biochemical, small-molecule microarray, 635/667 nm fluorescence, primary screen (AID 1148); settings: higher = more signal;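 also: score merges 667nm spot fluorescence with signal-to-noise for antibody binding to printed compounds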
Torsin-1A (Homo sapiens) [8] = biological target: Torsin-1A (Homo sapiens) (UniProt O14656); experiment: TOR1A wild-type binding on microarray – cell lysate, small-molecule microarray, lysate, 635/667 nm, primary screen (AID 1149); settings: COS7 hTOR1A-WT lysate, 635 nm fluorescence, higher = more signal
Torsin-1A (Homo sapiens) [9] = biological target: Torsin-1A (Homo sapiens) (UniProt O14656); experiment: torsin A mutant lysate binding on microarrays – cell lysate, small-molecule microarray, COS7 lysate, 635/667 nm fluorescence, primary screen (AID 1150); settings: COS7 hTOR1A mutant lysate, 635 nm fluorescence, higher = more signal;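 also: score pools 667 nm emission and signal to noise measuring lysate protein binding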
[10] = system: Sonic hedgehog protein (Shh); experiment: Sonic hedgehog microarray binding compounds – biochemical, small-molecule microarray, 635/667 nm fluorescence, primary screen (AID 1151); settings: 635 nm fluorescence, higher = more signal;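 also: Shh protein binding to compounds spotted on small-molecule microarray slides; score combines spot fluorescence intensity with signal-to-noise across triplicate slides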
[11] = optical density shifts of acrAB sulA E. coli – strain DRC41, OD650, 48 h, E. coli filamentation inducer project, primary screen (AID 1152); settings: higher = more signal, called active from +8 up or from −8 down;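 also: E. coli MC1000 strain DRC41 lacking acrAB efflux pump and sulA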
[12] = probe aLefty1 binding on compound microarray – biochemical, small-molecule microarray, 635/667 nm fluorescence, primary screen (AID 1153); settings: higher = more signal;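 also: score merges spot fluorescence with signal-to-noise ratio from the scanned slide images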
[13] = plasmodial surface anion channel blockers, osmotic lysis – cell-based, P. falciparum Indochina, OD700, 1 h, primary screen (AID 1154); settings: P. falciparum Indochina infected RBC osmotic lysis, higher = more signal, called active from +8 up or from −8 down
[14] = plasmodial surface anion channel blockers, osmotic lysis – cell-based, P. falciparum Indochina, OD700, 2 h, primary screen (AID 1155);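 also: lysis reports solute entry through the parasite surface anion channel PSAC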; settings: P. falciparum Indochina infected erythrocytes, higher = more signal, called active from +8 up or from −8 down
[15] = changes in parasitized red cell lysis, either direction – P. falciparum Indochina, OD700, 3 h, PSAC antagonist project, primary screen (AID 1156); settings: P. falciparum-infected erythrocytes, osmotic lysis, higher = more signal, called active from +8 up or from −8 down
[16] = plasmodial surface anion channel blockers, osmotic lysis – cell-based, P. falciparum Indochina, OD700, 18 h, primary screen (AID 1157); settings: P. falciparum Indochina infected erythrocytes, osmotic lysis OD700, 18 h; higher = more signal, called active from +8 up or from −8 down
[17] = S6 kinase pathway phospho-S6 level changes – cell-based, A549, cytoblot, luminescence, serum-stimulated, primary screen (AID 1158); settings: 5 h, higher = more signal;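 also: serum-stimulated A549 lung adenocarcinoma cells; signal is phosphorylated S6 detected by cytoblot immunostaining with HRP secondary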
[18] = biological target: NADPH oxidase 2 (Homo sapiens) (UniProt P04839); experiment: compounds shifting NOX2 Amplex Red fluorescence – cell-based, HEK293-NOX2, PMA-stimulated, NOX inhibitor project, primary screen (AID 1159); settings: 45 min, higher = more signal, called active from +8 up or from −8 down; also: test concentration not given here
[19] = biological target: NADPH oxidase 4 (Homo sapiens) (UniProt Q9NPH5); experiment: compounds shifting NOX4 Amplex Red fluorescence – cell-based, HEK293-NOX4, tetracycline-induced, NOX inhibitor project, primary screen (AID 1160); settings: HEK293-NOX4, Amplex Red H2O2 fluorescence, 45 min; higher = more signal, called active from +8 up or from −8 down
[20] = biological target: NADPH oxidase 5 (Homo sapiens) (UniProt Q96PH1); experiment: compounds shifting NOX5 Amplex Red fluorescence – cell-based, HEK293-NOX5, NOX inhibitor project, primary screen (AID 1161); settings: HEK293-NOX5, ionomycin, 45 min, higher = more signal
NADPH oxidase 5 (Homo sapiens), sequence (Q96PH1 whole entry, looked up): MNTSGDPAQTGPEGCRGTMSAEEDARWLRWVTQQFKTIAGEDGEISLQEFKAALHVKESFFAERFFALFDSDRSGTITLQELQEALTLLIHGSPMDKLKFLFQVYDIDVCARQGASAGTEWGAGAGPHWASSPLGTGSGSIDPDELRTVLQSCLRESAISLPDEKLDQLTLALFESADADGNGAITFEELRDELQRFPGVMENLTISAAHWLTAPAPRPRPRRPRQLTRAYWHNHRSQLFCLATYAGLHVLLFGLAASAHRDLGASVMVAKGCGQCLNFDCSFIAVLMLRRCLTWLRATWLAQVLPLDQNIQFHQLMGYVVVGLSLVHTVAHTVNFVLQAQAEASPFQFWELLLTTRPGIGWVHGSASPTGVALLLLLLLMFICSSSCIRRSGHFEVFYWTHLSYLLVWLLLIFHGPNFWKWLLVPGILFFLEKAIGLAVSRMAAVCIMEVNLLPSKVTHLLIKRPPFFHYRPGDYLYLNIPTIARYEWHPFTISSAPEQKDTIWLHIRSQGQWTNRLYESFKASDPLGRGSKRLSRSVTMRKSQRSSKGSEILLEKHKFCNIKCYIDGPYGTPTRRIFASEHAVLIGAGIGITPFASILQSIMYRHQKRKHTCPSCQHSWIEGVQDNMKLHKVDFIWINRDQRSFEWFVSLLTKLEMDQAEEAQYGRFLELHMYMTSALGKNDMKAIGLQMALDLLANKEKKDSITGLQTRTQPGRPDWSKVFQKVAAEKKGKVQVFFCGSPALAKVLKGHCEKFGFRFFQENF

Torsin-1A (Homo sapiens), sequence (O14656 whole entry, looked up): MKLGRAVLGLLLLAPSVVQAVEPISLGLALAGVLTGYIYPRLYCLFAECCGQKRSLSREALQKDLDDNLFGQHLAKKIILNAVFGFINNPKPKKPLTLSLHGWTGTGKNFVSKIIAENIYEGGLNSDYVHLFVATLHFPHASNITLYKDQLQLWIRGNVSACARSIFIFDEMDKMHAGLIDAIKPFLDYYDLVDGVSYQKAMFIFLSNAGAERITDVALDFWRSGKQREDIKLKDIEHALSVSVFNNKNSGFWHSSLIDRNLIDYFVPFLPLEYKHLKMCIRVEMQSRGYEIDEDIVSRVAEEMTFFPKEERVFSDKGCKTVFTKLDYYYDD
NADPH oxidase 2 (Homo sapiens), sequence (P04839 whole entry, looked up): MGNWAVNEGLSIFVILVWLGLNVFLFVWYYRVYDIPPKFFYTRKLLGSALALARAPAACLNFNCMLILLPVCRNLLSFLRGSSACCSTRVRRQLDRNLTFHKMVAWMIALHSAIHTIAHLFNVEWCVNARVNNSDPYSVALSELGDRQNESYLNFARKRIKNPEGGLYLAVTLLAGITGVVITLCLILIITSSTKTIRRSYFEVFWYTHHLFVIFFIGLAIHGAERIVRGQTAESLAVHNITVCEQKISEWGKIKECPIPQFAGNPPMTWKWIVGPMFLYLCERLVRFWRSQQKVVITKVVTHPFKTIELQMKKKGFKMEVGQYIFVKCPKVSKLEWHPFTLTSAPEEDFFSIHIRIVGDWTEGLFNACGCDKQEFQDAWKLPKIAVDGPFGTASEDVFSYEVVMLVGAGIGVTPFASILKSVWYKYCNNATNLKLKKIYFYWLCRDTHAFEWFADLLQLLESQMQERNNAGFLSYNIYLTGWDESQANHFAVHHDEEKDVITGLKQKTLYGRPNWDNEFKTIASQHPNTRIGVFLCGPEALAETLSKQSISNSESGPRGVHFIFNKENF
NADPH oxidase 4 (Homo sapiens), sequence (Q9NPH5 whole entry, looked up): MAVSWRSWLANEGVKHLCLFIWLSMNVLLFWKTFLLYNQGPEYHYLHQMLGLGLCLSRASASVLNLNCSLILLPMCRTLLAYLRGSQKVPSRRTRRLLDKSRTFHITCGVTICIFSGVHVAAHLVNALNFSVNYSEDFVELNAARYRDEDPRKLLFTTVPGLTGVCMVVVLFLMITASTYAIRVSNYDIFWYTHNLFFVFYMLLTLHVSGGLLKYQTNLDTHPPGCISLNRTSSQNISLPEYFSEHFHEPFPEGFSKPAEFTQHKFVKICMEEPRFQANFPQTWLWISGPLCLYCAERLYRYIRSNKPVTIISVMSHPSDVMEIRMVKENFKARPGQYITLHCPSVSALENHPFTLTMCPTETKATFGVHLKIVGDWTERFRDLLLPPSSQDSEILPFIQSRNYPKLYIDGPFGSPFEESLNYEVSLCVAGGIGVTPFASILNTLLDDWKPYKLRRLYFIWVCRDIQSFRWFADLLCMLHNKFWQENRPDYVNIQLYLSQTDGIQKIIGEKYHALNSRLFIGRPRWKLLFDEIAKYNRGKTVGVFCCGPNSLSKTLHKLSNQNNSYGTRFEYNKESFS
Streptavidin (Streptomyces avidinii), sequence (P22629 whole entry, looked up): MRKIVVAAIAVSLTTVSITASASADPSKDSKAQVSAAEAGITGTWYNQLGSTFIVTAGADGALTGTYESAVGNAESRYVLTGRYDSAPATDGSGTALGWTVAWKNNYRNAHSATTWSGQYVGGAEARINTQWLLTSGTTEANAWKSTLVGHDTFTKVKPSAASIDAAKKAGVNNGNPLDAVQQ

Compound	composite z-score [1]	z-score [2]	z-score [3]	z-score [4]	z-score [5]	composite z-score [6]	composite z-score [7]	composite z-score (Torsin-1A (Homo sapiens) [8])	composite z-score (Torsin-1A (Homo sapiens) [9])	composite z-score [10]	z-score [11]	composite z-score [12]	z-score [13]	z-score [14]	z-score [15]	z-score [16]	z-score [17]	z-score [18]	z-score [19]	z-score [20]
CCc1cccc(NC(=O)O[C@H]2[C@H](OC(=O)Nc3ccccc3-c3ccccc3)[C@@H](OC(=O)Nc3ccccc3-c3ccccc3)[C@@H](OC)O[C@@H]2CO)c1	0.729	-6.04 (inactive)	-0.0932 (inactive)	-0.655 (inactive)	-0.756 (inactive)	0.751	-0.0087	1.19	1.64	0.203	-1.5 (inactive)	0.419	3.37 (inactive)	0.995 (inactive)	-0.975 (inactive)	1.31 (inactive)	-0.84	-5.54 (inactive)	-1.18 (inactive)	-1.13
C=C[C@H](CO[Si](CC)(CC)CC)N(Cc1ccc(OC(C)=O)c(OC)c1)S(=O)(=O)c1ccc(Br)cc1	0.157	-4.96 (inactive)	0.451 (inactive)	-0.263 (inactive)	0.685 (inactive)	1.61	0.403	0.837	0.671	1.15	0.719 (inactive)	0.698	-0.0878 (inactive)	-0.231 (inactive)	-0.738 (inactive)	-1.39 (inactive)	0.674	-2 (inactive)	-0.928 (inactive)	-1.27
CC1(C)[C@@H]2CC(C(O)C3C=CC4C(=O)N(Cc5ccccc5)C(=O)C4N3n3cnnc3)=C[C@H]1C2 (stereo not given in full)	0.253	-0.346 (inactive)	0.132 (inactive)	-0.126 (inactive)	0.34 (inactive)	0.512	-0.0375	1.49	1.33	0.414	-0.316 (inactive)	0.0451	1.31 (inactive)	1.24 (inactive)	0.313 (inactive)	0.927 (inactive)	-0.688	-0.14 (inactive)	0.741 (inactive)	0.273
C=C(CC1([C@@H](NP(=O)(c2ccccc2)c2ccccc2)[C@H]2C[C@@H]2CCCC)CC1)c1ccccc1	0.542	-3.74 (inactive)	0.955 (inactive)	0.4 (inactive)	0.151 (inactive)	1.39	0.374	0.443	0.738	-0.509	-1.67 (inactive)	0.568	0.579 (inactive)	0.495 (inactive)	2.62 (inactive)	0.935 (inactive)	0.534	-0.538 (inactive)	-0.988 (inactive)	-2.95
COCCCNC(=O)[C@@H]1c2ccccc2C(=O)N(Cc2ccccc2Cl)[C@H]1c1ccc(CO)cc1	-0.0355	-0.0743 (inactive)	0.66 (inactive)	-0.179 (inactive)	-0.268 (inactive)	0.128	0.326	0.494	0.857	0.861	2.51 (inactive)	-0.121	1.62 (inactive)	0.293 (inactive)	0.621 (inactive)	0.11 (inactive)	-0.0671	-0.285 (inactive)	0.986 (inactive)	0.306
C[C@H]1NC(=O)[C@@]23C(=O)N[C@@H](Cc4ccccc4)C2[C@H](C)[C@@]2(C)O[C@H]2C3/C=C/C/C=C\CNC(=O)[C@@H]2CCCN2C1=O (stereo not given in full)	0.168	-0.0568 (inactive)	-0.545 (inactive)	1.03 (inactive)	0.647 (inactive)	0.301	-0.0589	0.396	-0.103	1.73	-0.0438 (inactive)	-0.0046	0.306 (inactive)	0.189 (inactive)	0.159 (inactive)	0.108 (inactive)	-0.199	-0.0374 (inactive)	1.41 (inactive)	0.41
CC(C)N1C(=O)c2ccccc2[C@](C)(C(=O)NCCN2CCOCC2)[C@@H]1c1ccc(CO)cc1	-0.568	0.0068 (inactive)	0.358 (inactive)	0.585 (inactive)	-0.875 (inactive)	-0.854	-0.0719	0.0436	0.212	-0.776	-0.469 (inactive)	0.0451	2.19 (inactive)	0.0259 (inactive)	0.914 (inactive)	0.426 (inactive)	-0.522	1.05 (inactive)	0.627 (inactive)	0.283
O=C1N[C@@H](Cc2ccccc2)C(=O)N2[C@@H]1C[C@@H](C(=O)O)[C@H]2c1cccc(OCCO)c1	0.0465	-0.333 (inactive)	-0.965 (inactive)	0.692 (inactive)	0.321 (inactive)	0.0555	-0.128	1.14	0.719	1.77	0.931 (inactive)	0.0903	6.39 (inactive)	1.12 (inactive)	-2.03 (inactive)	0.375 (inactive)	1.17	-2.21 (inactive)	-2.89 (inactive)	-0.102
COCCOC(=O)N1C(=O)[C@@]2(c3cc(C#CCC(C(=O)OC)C(=O)OC)ccc31)[C@H](c1ccccc1OCCO)N1[C@H](c3ccccc3)[C@H](c3ccccc3)OC(=O)[C@H]1[C@@H]2C(=O)NC[C@H](O)c1ccccc1	0.851	-4.23 (inactive)	0.166 (inactive)	-0.195 (inactive)	2.22 (inactive)	0.0919	0.158	0.555	0.389	1.98	-0.165 (inactive)	0.557	1.95 (inactive)	1.35 (inactive)	-0.0048 (inactive)	0.781 (inactive)	0.213	1.57 (inactive)	1.07 (inactive)	1.41
N#Cc1ccc(NN2C(C(O)C(c3ccccc3)c3ccccc3)C=CC3C(=O)N(c4ccccc4)C(=O)C32)cc1 (stereo not given)	0.382	-0.919 (inactive)	-0.731 (inactive)	0.243 (inactive)	-0.69 (inactive)	1.21	0.204	0.604	0.274	-0.634	-0.0948 (inactive)	0.651	5.66 (inactive)	0.96 (inactive)	0.891 (inactive)	1.24 (inactive)	0.151	-1.99 (inactive)	-2.82 (inactive)	-2.49
CCOC(=O)C[C@H]1[C@H](OC(=O)c2ccc(C(=O)c3ccccc3)cc2)[C@@H](NC(=O)c2ccc3ccccc3n2)c2cc(OCCCO)ccc2N1C(=O)c1ccccc1	0.369	-0.0142 (inactive)	0.0839 (inactive)	0.498 (inactive)	0.0154 (inactive)	0.616	0.0561	0.484	0.605	1.2	-0.983 (inactive)	-0.0683	0.839 (inactive)	-0.136 (inactive)	-0.883 (inactive)	-0.232 (inactive)	-0.322	0.34 (inactive)	1.06 (inactive)	1.2
CCOC(=O)C1=C[C@@H](C(C)(C)C)N(S(=O)(=O)c2ccc(C)cc2)[C@H]1c1ccc(F)cc1	0.219	-3.79 (inactive)	0.673 (inactive)	0.0423 (inactive)	0.81 (inactive)	1.1	0.255	0.159	0.575	0.584	-1.68 (inactive)	-0.0162	0.957 (inactive)	0.716 (inactive)	-0.862 (inactive)	0.634 (inactive)	-0.827	-0.829 (inactive)	-0.217 (inactive)	0.821
[N-]=[N+]=NCc1ccccc1[C@@H]1OC(c2ccc(OCCCO)cc2)=N[C@]1(Cc1ccccc1)C(=O)NCC(O)CO (stereo not given in full)	0.334	-1.58 (inactive)	0.0756 (inactive)	1.27 (inactive)	-0.757 (inactive)	0.255	0.84	0.281	0.294	-0.492	-0.0722 (inactive)	0.484	13.5 (active)	1.15 (inactive)	0.942 (inactive)	0.123 (inactive)	-0.319	-0.847 (inactive)	1.7 (inactive)	-0.0855
CCC[C@@H]1C[C@@]1(CCC)[C@@H](NS(=O)(=O)c1cccc2cccnc12)c1ccc(Cl)cc1	0.0298	-2.15 (inactive)	-0.0939 (inactive)	-0.754 (inactive)	0.852 (inactive)	0.633	0.0966	-0.405	0.177	-1.33	-1.61 (inactive)	0.617	0.0126 (inactive)	0.765 (inactive)	-1.01 (inactive)	1.01 (inactive)	0.883	-0.357 (inactive)	-0.382 (inactive)	0.127
C=C(/C(=C/C[C@H](OC(C)=O)c1ccc(CO)o1)c1cc(C(=O)OC)ccc1OC)C(C)C	0.0267	-3.56 (inactive)	0.263 (inactive)	2.22 (inactive)	0.769 (inactive)	-0.489	0.0051	-0.501	0.241	1.05	0.376 (inactive)	-0.0559	2.48 (inactive)	-1.22 (inactive)	2.6 (inactive)	-2.17 (inactive)	2.41	-1.66 (inactive)	-1.85 (inactive)	-2.34
Oc1ccc2cc[n+](Cc3sc4ccccc4c3Cl)cc2c1	-0.127	-0.683 (inactive)	-0.521 (inactive)	-0.374 (inactive)	0.232 (inactive)	0.361	-0.12	-0.648	0.11	1.53	-0.669 (inactive)	0.248	1.52 (inactive)	0.109 (inactive)	1.52 (inactive)	0.352 (inactive)	0.0138	-0.121 (inactive)	-1.23 (inactive)	-0.1
